Data as given in the supplement of paper PMC11417369.
± gives the standard deviation of the averaged measurements. Over roughly 25,000 sequences, “ln(normalized median fluorescence intensity)” has its median near 7.9; the highest 2% begin near 11. What follows is part of a selection rich in the highest values, with near analogues and random picks from the rest.

Test system: PfAP2-I AP2 domain 3 (GST-tagged)
Assay: gcPBM binding intensity (ln(normalized median fluorescence intensity)); higher = stronger DNA binding
Method in brief: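 In this array assay, P. falciparum DNA-binding domains with a GST tag, expressed in E. coli, were applied for 1 h to primer-extended double-stranded 36-bp intergenic genomic probes and negative controls on an Agilent 4 × 180k array. Bound protein was visualised with Alexa488 anti-GST antibody at 488 nm. Binding intensity is the highest Masliner-normalised natural-log median intensity across replicate spots of either probe orientation.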

Sequence	gcPBM binding intensity (ln)
TATATCTATTTCAAATGTACTTATATGATTCTTATA [XGTACX_site6277]	7.67 ± 0.2
TAATATAATATATGCACACAAATATGTATTTATGTG [CACACA_site5210]	9.14 ± 0.014
CACTTTAATTTATGCACACATATGGAACAACAGCCA [CACACA_site994]	10.2 ± 0.38
TCACCATATAAACGTGCACACTACAAAAATATATAA [CACACA_site5413]	11 ± 0.24
ATAAAGGAATTTTATACACACAACATATATATATAT [CACACA_site2861]	9.45 ± 0.6
AAATAATTATTTATCACACATATGTATTTATATATA [CACACA_site4589]	7.66 ± 0.43
ATATTTTTTACTATTACACACAAGGGATTATTATTT [CACACA_site3915]	7.99 ± 0.69
AATACATATTCAAAGGTGCAAAATAAAAATATACAT [GTGCAC_site9743]	11.2 ± 0.44
AGAATTTTAGATTTAGCACACATTTTTTTTTTTTTT [CACACA_site4081]	8.34 ± 0.45
ATATATATATAATTATATAAAATATATCATATGTTA [XGTACX_negctrl_site47]	8.76 ± 0.16
TATTATGACTTAAGTTGTACTGTTGAAAGAAGAAAA [XGTACX_site2985]	7.88 ± 0.53
ATATATATATATAGTGCACACTTAAGAATATAAAGA [CACACA_site4771]	11.5 ± 0.27
TAAATAAAAAAAAAAAGTACATACATACAAACATAT [XGTACX_site4427]	7.79 ± 0.47
GGAAACCCTCCCAAATGTACTTTTATAAAAAAATAC [XGTACX_site5502]	8.2 ± 0.6
AATATTATAAATGATACACACTTAAAATACAGACAC [CACACA_site8868]	8.19 ± 0.4
TTTTTGTGCATTGATTGTACTTTCTAGGATTATTAA [XGTACX_site7070]	10.16 ± 0.049
TTCCTGTTAATTACAACACACAATTCTTATTTTATG [CACACA_site6507]	7.98 ± 0.52
ATATATATTATATATAGTACTTTTTTGCGCAAATAT [XGTACX_site6849]	8.08 ± 0.44
ATTATTAAGTTTCACAAGAACATTGTTAACAATTTT [CACACA_negctrl_site1128]	7.5 ± 0.64
ATGTTAATAACTTGTGGTACTGTTATAATTTAGTAA [XGTACX_site2114]	7.71 ± 0.42
TGTGTGTGTTCATGGGTGCTTTAATACTATTATAGG [GTGCAC_site9465]	11 ± 0.61
TAGACAAAATATAATGCACACTATTATTTTTATTTA [CACACA_site5508]	11 ± 0.73
TTCTATATATTATATGCATGTAAAACATATTAAAAT [TGCATGCA_site662]	7.93 ± 0.61

Sequence	gcPBM binding intensity (ln)
ATGTAGAAGTAATGCACACATATGTATATATATATA [CACACA_site2494]	10.9 ± 0.63
TCTATAAAGTTCCATACATGCGCCATCATTTATATT [TGCATGCA_site195]	7.97 ± 0.79
TTTATTTTTATTTTTGTGCACGGGATTAAATAAAAG [GTGCAC_site9842]	11.22 ± 0.092
AAGGGTTATAAAAATTGTACTTTTTTTATTTTTTTT [XGTACX_site1313]	7.72 ± 0.56
ATTTTTTTACTGTAACCATATTTTTCCCTTTTATTC [CACACA_negctrl_site1143]	7.95 ± 0.79
ATAAATTCATACATTTGTACACAAAAAAAAAAAAAA [XGTACX_site2435]	8.12 ± 0.57
TGAAAAAAAAAATGCACACGCATACAGATAATATGT [CACACA_site4526]	8.62 ± 0.51
TTGCCCCAGGAGTTCACACACATAATAGATTGTCAC [CACACA_site726]	7.79 ± 0.61
TATATATTATATAAGAGTACATATAATTATAGTTTT [XGTACX_site5039]	7.71 ± 0.52
ACATCATAAAATTTATGTACACATTTTTAATTATAC [XGTACX_site7759]	8.19 ± 0.19
TTAATTAATTTTTCAGTGCAAATAAAAAATATTTAA	10.4 ± 0.64
ATTATGCACCAACACACACACACACCCCTAAAAAAT [CACACA_site2568]	11.4 ± 0.79
AAATTAAAGGCATAAAAGAAAATATTTAATAAAAAA [CACACA_negctrl_site1689]	7.71 ± 0.73
ATATAAAACTAATTTCTTTTTCTCCTTTTATTTTGT [CACACA_negctrl_site1251]	7.8 ± 0.59
TTAACATACACTCTAGTGCATATATATAACAAAATA [GTGCAC_site9724]	10 ± 0.17
TTATTAAATTTTTTTTGTACTTATATATATATATAT [XGTACX_site2443]	9.23 ± 0.18
TTTCACTACACAAATACACACAAAAATATATGTGCA [CACACA_site2632]	7.91 ± 0.54
TTTTTTATTCATGTAACACACATTTAATTATGAATT [CACACA_site2706]	7.98 ± 0.58
ACAAAACTCTTTAATTGTACAAATATAATATAAAAA [XGTACX_site5690]	7.74 ± 0.63
CAAATAGCTAGCTGTGCACACAAACATATTTTCCAA [CACACA_site879]	9.66 ± 0.23
TAAAATATTATCTACGCACACATTAAAATAAAAAAA [CACACA_site3709]	8.32 ± 0.2
TTGTTCTTTTTTTTTTTATTTTTTAATTTGAAAAGA [CACACA_negctrl_site209]	7.72 ± 0.5
TATGAAGTACACAATACACACTAATTATATATAAAT [CACACA_site5444]	7.88 ± 0.28
